According to the supplement of paper PMC10849652:
Of roughly 7,900 targets only a part is listed; those with a hit were picked by preference. About 0.6% of all pairs of compound and target were hits.

compound: C1CCN(C1)C(=O)NC2=CC=CC(=C2)NC3=NC=C(C(=N3)NCCC4=CN=CN4)Br; assay: log2 fold change, soluble protein after heating vs DMSO (PISA); higher = thermal stabilisation; K562 cells, 10 uM, 30 min; active = over 0.2 and 3.5 SD of the protein, either way, in both replicates (recomputed)
In short: (§1)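 K562 cells at 2×10^6 cells/mL were given 10 μM compound for 30 min. Aliquots then went through 3 min of heating across 48°C-58°C, were pooled, and were extracted in PBS with 0.5% NP-40 at 4°C, and the supernatant after 21,000xg for 90 min was quantified by TMTpro 16plex LC-MS/MS with channel sums equalised. Thermal stability relative to control samples, from duplicates, is given as log2 fold change.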

UniProt Q6NXR4, sequence (Q6NXR4 whole entry, looked up): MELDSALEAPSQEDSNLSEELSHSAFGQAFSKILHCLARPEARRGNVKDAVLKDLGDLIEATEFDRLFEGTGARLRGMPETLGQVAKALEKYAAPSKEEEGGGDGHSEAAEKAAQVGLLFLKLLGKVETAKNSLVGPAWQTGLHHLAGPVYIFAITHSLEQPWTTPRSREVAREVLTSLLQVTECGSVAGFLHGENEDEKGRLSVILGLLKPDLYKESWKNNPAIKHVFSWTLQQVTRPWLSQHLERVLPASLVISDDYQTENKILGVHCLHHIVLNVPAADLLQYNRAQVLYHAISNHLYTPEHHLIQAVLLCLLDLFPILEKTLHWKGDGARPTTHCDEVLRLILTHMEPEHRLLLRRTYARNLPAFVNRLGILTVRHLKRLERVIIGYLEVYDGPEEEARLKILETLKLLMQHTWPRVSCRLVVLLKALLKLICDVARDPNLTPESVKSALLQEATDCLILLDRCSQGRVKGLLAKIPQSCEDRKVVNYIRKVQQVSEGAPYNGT
UniProt A0PJW6, sequence (A0PJW6 whole entry, looked up): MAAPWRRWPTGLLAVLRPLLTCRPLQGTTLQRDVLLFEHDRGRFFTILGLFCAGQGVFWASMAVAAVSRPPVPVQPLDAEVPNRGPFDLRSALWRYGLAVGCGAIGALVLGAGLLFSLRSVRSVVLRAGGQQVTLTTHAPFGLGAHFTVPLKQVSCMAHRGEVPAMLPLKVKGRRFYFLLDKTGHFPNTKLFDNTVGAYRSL
UniProt Q8NEZ2, sequence (Q8NEZ2 whole entry, looked up): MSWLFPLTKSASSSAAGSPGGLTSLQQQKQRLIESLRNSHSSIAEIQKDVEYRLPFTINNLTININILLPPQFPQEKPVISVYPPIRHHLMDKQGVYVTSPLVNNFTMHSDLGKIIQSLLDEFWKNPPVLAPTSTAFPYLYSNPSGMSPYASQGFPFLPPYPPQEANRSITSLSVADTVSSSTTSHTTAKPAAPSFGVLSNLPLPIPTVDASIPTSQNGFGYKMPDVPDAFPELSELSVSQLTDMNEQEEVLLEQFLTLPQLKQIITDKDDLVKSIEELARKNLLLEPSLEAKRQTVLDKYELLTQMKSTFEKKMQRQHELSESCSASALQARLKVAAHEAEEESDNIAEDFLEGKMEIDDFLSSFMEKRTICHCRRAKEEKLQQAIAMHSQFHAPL
UniProt Q12888, sequence (Q12888 whole entry, looked up): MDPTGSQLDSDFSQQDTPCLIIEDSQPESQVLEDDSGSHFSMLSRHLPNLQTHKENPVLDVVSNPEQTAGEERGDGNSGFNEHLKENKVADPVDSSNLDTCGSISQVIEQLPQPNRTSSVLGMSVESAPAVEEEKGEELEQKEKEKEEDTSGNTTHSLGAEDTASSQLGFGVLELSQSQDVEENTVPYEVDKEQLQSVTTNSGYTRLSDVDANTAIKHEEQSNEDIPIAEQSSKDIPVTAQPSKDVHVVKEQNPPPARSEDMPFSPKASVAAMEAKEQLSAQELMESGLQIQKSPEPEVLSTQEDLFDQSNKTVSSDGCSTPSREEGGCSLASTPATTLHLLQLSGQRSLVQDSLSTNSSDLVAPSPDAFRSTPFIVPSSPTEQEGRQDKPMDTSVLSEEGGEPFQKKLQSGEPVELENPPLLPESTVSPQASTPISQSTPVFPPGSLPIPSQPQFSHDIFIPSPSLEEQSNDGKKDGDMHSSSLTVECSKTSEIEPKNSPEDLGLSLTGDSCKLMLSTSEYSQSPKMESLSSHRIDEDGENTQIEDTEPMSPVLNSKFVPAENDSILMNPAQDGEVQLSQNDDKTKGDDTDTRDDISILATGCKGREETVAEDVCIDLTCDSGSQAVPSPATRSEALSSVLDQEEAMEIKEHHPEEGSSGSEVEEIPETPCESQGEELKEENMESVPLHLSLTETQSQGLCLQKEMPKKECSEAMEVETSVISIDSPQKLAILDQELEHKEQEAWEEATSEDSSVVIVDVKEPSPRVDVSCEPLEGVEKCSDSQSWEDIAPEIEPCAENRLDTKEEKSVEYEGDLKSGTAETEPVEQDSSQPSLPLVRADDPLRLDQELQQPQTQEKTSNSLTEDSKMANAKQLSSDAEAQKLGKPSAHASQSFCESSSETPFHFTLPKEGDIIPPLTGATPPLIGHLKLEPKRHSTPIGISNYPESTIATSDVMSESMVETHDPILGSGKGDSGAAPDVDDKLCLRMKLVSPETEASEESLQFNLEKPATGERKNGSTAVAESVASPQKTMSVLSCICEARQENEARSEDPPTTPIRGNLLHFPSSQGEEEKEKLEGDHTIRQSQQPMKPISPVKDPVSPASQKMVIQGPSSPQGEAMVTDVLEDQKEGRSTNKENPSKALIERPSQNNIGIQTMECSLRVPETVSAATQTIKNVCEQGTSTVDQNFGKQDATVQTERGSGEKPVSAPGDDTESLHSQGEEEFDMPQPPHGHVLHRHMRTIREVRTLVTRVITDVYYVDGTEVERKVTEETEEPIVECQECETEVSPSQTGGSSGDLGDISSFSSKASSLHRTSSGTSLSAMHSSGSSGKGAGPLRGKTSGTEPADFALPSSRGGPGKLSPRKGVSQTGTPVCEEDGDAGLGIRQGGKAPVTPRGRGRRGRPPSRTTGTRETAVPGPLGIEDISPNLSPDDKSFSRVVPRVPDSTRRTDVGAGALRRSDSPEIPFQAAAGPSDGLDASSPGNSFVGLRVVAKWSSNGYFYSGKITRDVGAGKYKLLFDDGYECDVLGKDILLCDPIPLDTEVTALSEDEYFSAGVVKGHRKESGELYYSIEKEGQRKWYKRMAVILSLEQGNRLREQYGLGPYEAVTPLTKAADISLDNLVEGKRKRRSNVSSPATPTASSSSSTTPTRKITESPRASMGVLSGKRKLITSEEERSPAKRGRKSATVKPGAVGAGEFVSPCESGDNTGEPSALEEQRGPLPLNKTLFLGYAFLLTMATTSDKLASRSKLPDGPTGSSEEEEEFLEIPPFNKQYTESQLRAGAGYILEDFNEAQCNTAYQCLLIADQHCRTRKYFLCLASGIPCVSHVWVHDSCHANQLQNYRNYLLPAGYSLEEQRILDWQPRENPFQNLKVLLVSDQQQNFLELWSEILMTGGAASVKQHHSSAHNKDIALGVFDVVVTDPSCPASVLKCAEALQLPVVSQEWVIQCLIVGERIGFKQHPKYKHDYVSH
UniProt O14980, sequence (O14980 whole entry, looked up): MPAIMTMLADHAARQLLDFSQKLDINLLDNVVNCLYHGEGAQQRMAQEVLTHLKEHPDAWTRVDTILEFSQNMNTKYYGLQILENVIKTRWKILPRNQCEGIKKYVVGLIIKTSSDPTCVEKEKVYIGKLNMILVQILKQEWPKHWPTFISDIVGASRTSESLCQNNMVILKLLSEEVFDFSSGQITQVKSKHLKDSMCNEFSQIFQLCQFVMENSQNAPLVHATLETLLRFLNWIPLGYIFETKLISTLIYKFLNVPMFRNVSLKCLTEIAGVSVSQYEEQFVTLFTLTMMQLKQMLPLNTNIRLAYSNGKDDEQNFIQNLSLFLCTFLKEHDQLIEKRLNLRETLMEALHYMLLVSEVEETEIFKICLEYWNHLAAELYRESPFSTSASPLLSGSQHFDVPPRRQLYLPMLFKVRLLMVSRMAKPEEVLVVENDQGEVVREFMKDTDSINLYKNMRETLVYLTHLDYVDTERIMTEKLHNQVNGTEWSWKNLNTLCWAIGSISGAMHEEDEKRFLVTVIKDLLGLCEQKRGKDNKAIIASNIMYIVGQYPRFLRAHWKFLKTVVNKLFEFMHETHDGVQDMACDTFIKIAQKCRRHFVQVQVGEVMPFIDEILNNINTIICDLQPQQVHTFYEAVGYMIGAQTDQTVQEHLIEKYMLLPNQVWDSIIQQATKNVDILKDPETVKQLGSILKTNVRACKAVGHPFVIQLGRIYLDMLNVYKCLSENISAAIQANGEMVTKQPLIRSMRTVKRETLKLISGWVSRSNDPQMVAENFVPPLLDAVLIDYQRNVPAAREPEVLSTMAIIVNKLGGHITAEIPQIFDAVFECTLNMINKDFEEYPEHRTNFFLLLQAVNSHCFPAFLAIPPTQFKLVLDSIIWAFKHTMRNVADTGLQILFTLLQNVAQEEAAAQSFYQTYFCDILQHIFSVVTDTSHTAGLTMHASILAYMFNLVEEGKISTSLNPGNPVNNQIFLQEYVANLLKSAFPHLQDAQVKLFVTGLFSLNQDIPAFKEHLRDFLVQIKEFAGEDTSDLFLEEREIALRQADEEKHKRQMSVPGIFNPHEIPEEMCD
UniProt Q86SZ2, sequence (Q86SZ2 whole entry, looked up): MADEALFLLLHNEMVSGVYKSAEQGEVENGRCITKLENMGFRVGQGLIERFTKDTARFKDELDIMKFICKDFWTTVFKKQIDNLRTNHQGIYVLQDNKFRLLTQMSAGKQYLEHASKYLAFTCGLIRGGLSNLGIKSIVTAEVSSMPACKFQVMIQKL
UniProt Q9NQ34, sequence (Q9NQ34 whole entry, looked up): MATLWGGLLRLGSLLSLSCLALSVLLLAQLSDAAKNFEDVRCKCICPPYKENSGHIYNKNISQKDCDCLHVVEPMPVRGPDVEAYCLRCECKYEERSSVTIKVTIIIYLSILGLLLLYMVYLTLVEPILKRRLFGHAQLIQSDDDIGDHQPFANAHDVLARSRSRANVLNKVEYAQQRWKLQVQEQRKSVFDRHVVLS
UniProt Q01081, sequence (Q01081 whole entry, looked up): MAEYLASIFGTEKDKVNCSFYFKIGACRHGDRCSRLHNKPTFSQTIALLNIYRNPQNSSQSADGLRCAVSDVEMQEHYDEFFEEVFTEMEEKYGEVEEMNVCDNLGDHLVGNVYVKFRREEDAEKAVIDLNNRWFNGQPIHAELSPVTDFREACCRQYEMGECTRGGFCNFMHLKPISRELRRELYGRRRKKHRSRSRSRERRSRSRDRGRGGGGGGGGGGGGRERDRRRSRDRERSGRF
UniProt Q5BJH2, sequence (Q5BJH2 whole entry, looked up): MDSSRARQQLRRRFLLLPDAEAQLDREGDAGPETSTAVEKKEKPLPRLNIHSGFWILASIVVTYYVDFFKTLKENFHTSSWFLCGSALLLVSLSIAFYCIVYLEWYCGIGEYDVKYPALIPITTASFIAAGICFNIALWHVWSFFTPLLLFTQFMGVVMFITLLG
UniProt P61960, sequence (P61960 whole entry, looked up): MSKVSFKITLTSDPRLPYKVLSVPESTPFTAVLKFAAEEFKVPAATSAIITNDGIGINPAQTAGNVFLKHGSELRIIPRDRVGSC

log2 fold change, inactive:
TMEM223 (UniProt A0PJW6) 0.007
USP25 isoform 3 (UniProt Q9UHP3) -0.038
VPS41 (UniProt P49754) 0.043
WDR47 (UniProt O94967) 0.013
TMEM128 (UniProt Q5BJH2) -0.182
WDR41 (UniProt Q9HAD4) -0.012
TMEM9 (UniProt Q9P0T7) -0.053
VPS51 (UniProt Q9UID3) -0.029
TYW1 (UniProt Q9NV66) -0.041
TUBAL3 (UniProt A6NHL2) -0.046
TOM1L1 (UniProt O75674) 0.006
TPR (UniProt P12270) 0
TP53BP1 isoform 2 (UniProt Q12888) -0.057
TRAPPC2L (UniProt Q9UL33) -0.083
U2AF1 isoform 2 (UniProt Q01081) -0.071
TMEM9B (UniProt Q9NQ34) -0.006
VPS37A (UniProt Q8NEZ2) 0.036
WEE1 (UniProt P30291) -0.085
TNFAIP8 isoform 4 (UniProt O95379) 0.003
UBAP2L isoform 5 (UniProt Q14157) -0.007
WDR43 (UniProt Q15061) -0.013
UFD1 isoform 1 (UniProt Q92890) -0.036
TRAPPC6B (UniProt Q86SZ2) -0.048
UCHL5 isoform 3 (UniProt Q9Y5K5) 0.207
XPOT (UniProt O43592) -0.005
TMEM208 (UniProt Q9BTX3) -0.002
UFM1 (UniProt P61960) -0.297
UQCR10 (UniProt Q9UDW1) 0.006
USP7 (UniProt Q93009) -0.04
WDR46 (UniProt O15213) 0.057
TTI2 (UniProt Q6NXR4) 0.008
XPO1 (UniProt O14980) 0.002
TRMT10A (UniProt Q8TBZ6) 0.038
TMEM87B (UniProt Q96K49) -0.06
VPS13B (UniProt Q7Z7G8) -0.052
VPS33A (UniProt Q96AX1) -0.051
VWA3B isoform 6 (UniProt Q502W6) 0.03

compound: C1CN(CCC1(CC2=CC=C(C=C2)Cl)N)C3=NC=NC4=C3C=CN4; assay: as above
In short: as §1

log2 fold change, inactive:
TMEM223 (UniProt A0PJW6) -0.038
USP25 isoform 3 (UniProt Q9UHP3) 0.043
VPS41 (UniProt P49754) -0.058
WDR47 (UniProt O94967) 0.006
TMEM128 (UniProt Q5BJH2) 0.084
WDR41 (UniProt Q9HAD4) 0.073
TMEM9 (UniProt Q9P0T7) -0.025
VPS51 (UniProt Q9UID3) -0.02
TYW1 (UniProt Q9NV66) 0.022
TUBAL3 (UniProt A6NHL2) 0.145
TOM1L1 (UniProt O75674) 0.076
TPR (UniProt P12270) -0.142
TP53BP1 isoform 2 (UniProt Q12888) -0.077
TRAPPC2L (UniProt Q9UL33) -0.031
U2AF1 isoform 2 (UniProt Q01081) -0.071
TMEM9B (UniProt Q9NQ34) 0.042
VPS37A (UniProt Q8NEZ2) 0.008
WEE1 (UniProt P30291) -0.239
TNFAIP8 isoform 4 (UniProt O95379) 0.023
UBAP2L isoform 5 (UniProt Q14157) 0.026
WDR43 (UniProt Q15061) 0.042
UFD1 isoform 1 (UniProt Q92890) 0.024
TRAPPC6B (UniProt Q86SZ2) 0.018
UCHL5 isoform 3 (UniProt Q9Y5K5) -0.103
XPOT (UniProt O43592) -0.088
TMEM208 (UniProt Q9BTX3) 0.033
UFM1 (UniProt P61960) 0.088
UQCR10 (UniProt Q9UDW1) 0
USP7 (UniProt Q93009) -0.003
WDR46 (UniProt O15213) -0.087
TTI2 (UniProt Q6NXR4) -0.028
XPO1 (UniProt O14980) -0.027
TRMT10A (UniProt Q8TBZ6) -0.045
TMEM87B (UniProt Q96K49) 0.047
VPS13B (UniProt Q7Z7G8) 0.058
VPS33A (UniProt Q96AX1) -0.083
VWA3B isoform 6 (UniProt Q502W6) -0.03
